HCV inh: inhibitors of hepatitis C virus infection; 3.4% of 340,000 active; Potency, µM (titrated, usually from 41.8 µM), most hits filed as inhibitors; AID 651820; Huh7.5.1 HCVcc-Cre infection, luciferase reporter, 44 h
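Seed cells (1,000/well) for 4 h; treat with compound and infect with HCVcc-Cre, moi about 0.5. Incubate 44 h, then detect luciferase activity.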
Shiga inhibitor: blocks Shiga toxin action in Vero cells | inhibition, % at 38.7 µM | 9.2% of 290,000 active | Vero cells, Shiga toxin protein synthesis inhibition reporter; in the data active = inhibition mostly above about 28%, no sharp cut-off; inactive = mostly below about 43%
CHX counter: affects cycloheximide protein synthesis inhibition readout, counter-screen | cell reporter, cycloheximide protein synthesis inhibition counterscreen | max response, % | 12% of 300,000 active | AID 2314; in the data active = max response mostly above about 13%, no sharp cut-off; inactive = mostly below about 14%; note: read at 38.3 µM for the half of the compounds with a filed dose
HCMV inh: human cytomegalovirus inhibition. activity change, negative = inhibition, % at 57.5 µM. HFF cells, HCMV-luciferase reporter, 72 h; hits give low values. 4.5% of 410,000 active; in the data active = activity change below about -60%; inconclusive = no clear call, values can overlap the other calls; inactive = above about -39%
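Human foreskin fibroblasts infected with luciferase-reporter HCMV at MOI 1 PFU/cell, compounds at two doses. Luciferase measured 72 h post infection; normalized to buffer-only basal and Salinomycin (10uM) controls.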
Pf growth 96h: P. falciparum growth inhibition at 96 hours; 6.9% of 320,000 active; Potency, µM (highest dose often 28.7 µM), usual class: inhibitors; P. falciparum luciferase reporter growth, 96 h
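Luminescence readout: decreased luciferase signal marks inhibited growth of reporter-expressing P. falciparum in infected red cells (2% hematocrit, 0.05% parasitemia final), exposed to compound two generations (96 h, 37 C, 5% CO2).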
Pf growth 48h: inhibits P. falciparum growth in the first generation, 48 h | P. falciparum luciferase growth in erythrocytes, 48 h | Potency, µM (series often up to 28.7 µM), most hits filed as inhibitors | 5.9% of 310,000 active
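Read-out is firefly luciferase luminescence from an integrated reporter in P. falciparum, so falling signal marks reduced parasite growth. Infected erythrocytes were at 2% hematocrit and 0.1% parasitemia (final) in Albumax-supplemented RPMI 1640.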
Each line names hits and unclear results; the compound was inactive in the other large screens. Only some compounds are listed: those with a hit (about 21% of all), similar ones and a draw of the others. Unless noted, calls come from the whole dose curve; as a rule, active = well fitted inhibition curve with a large enough effect; inconclusive = small, poorly fitted or top-dose-only effect, or another doubt; inactive = no such curve, though single readings can be large or run the other way.

COc1ccccc1CNC(=O)c1ccc(C)c(-n2cnc3cccnc32)c1	none (no result: HCV inh, Shiga inhibitor, CHX counter, Pf growth 96h, Pf growth 48h)
CCOc1cc2sc(N3CCC(C(=O)Nc4ccc(C)cc4C)CC3)nc2cc1Br	none (no result: HCV inh, Shiga inhibitor, CHX counter, Pf growth 96h, Pf growth 48h)
O=C(CN(Cc1ccccc1Cl)C(=O)Cn1nnc(-c2cccs2)n1)NCC1CCCO1 (stereo unspecified)	Pf growth 96h 1.2µM
CCC(COC)NC(=O)CCc1nnc(Cc2c[nH]c3ccccc23)o1 (stereo unspecified)	Pf growth 96h 13µM
Cc1ccc(C)c(N2CCN(C(=O)c3cc(C)nc4c3c(C)nn4-c3cccc(F)c3)CC2)c1	none (no result: HCV inh, Shiga inhibitor, CHX counter, Pf growth 96h, Pf growth 48h)
COc1ccccc1CNC(=O)c1c2c(nc3ccccc13)C(=O)N(C1CCCCC1)C2	none (no result: HCV inh, Shiga inhibitor, CHX counter, Pf growth 96h, Pf growth 48h)
CC(C)(C)OC(=O)N[C@@H](Cc1ccccc1)C(=O)N1CCC(C(=O)NCC(=O)O)CC1	none
O=C(Cc1cccs1)Nc1ccc(Cl)c(S(=O)(=O)N2CCOCC2)c1	HCV inh inconclusive, HCMV inh inconclusive, Pf growth 96h inconclusive, Pf growth 48h 10.4µM (no result: Shiga inhibitor, CHX counter)
N#CC1(NC(=O)COc2ccc(S(=O)(=O)N3CCCC3)cc2[N+](=O)[O-])CCCCC1	Pf growth 96h inconclusive, Pf growth 48h inconclusive (no result: Shiga inhibitor, CHX counter)
NC(N)=NCCC[C@H](NC(=O)c1ccccc1)C(=O)Nc1ccc([N+](=O)[O-])cc1	none (no result: HCV inh, HCMV inh, Pf growth 96h, Pf growth 48h)
CCc1ccc(NC(=O)CC2C(=O)N(c3ccc(Cl)cc3)C(=O)N2Cc2cccs2)cc1 (stereo unspecified)	none (no result: HCV inh, Shiga inhibitor, CHX counter, Pf growth 96h, Pf growth 48h)
O=C(NCCc1ccccc1)C(c1ccncc1)N(C(=O)c1csnn1)C1CC1 (stereo unspecified)	Pf growth 96h 12µM
Cc1ccc(C2C(C#N)=C3N=C(N)c4ccccc4N3C3=C2C(=O)CCC3)cc1 (stereo unspecified)	HCV inh inconclusive, Pf growth 96h inconclusive, Pf growth 48h inconclusive
Cc1ccc(CSc2nnc(SCC(=O)N/N=C/C=C/c3ccco3)s2)cc1	HCMV inh -61, Pf growth 96h inconclusive
Cc1ccc2oc(-c3ccco3)cc(=O)c2c1	HCV inh inconclusive, Shiga inhibitor 71.3, CHX counter 38.5
CCOC(=O)c1cccc(NC(=O)c2cncc(Br)c2)c1	Shiga inhibitor 45.8, CHX counter 41.4, Pf growth 48h inconclusive
CC1(C)CC(=O)C=C(c2ccc(Oc3ccccc3)cc2)C1	Pf growth 96h inconclusive (no result: Shiga inhibitor, CHX counter)
c1ccc2nc3c(cc2c1)CCCCCC3	none (no result: Pf growth 48h)
COc1ccc(Nc2nc(C(=O)N3CCc4ccccc4C3)cs2)cc1	Pf growth 48h inconclusive
COc1ccccc1CNc1cc(C)nc2nc(-c3ccc(C)cc3)nn12	none (no result: HCV inh, Shiga inhibitor, CHX counter, Pf growth 96h, Pf growth 48h)
CCn1c(SC/C=C/c2ccccc2)nnc1-c1cccs1	Pf growth 48h inconclusive
O=[N+]([O-])c1cccc(S(=O)(=O)Nc2nc3ccccc3nc2Nc2cccc(S(=O)(=O)N3CCCCC3)c2)c1	HCV inh 10µM, HCMV inh -100, Pf growth 96h 5.2µM, Pf growth 48h 15µM
O=C(NCc1cccs1)c1nn(-c2ccccc2)nc1CO	none (no result: HCV inh, Shiga inhibitor, CHX counter, Pf growth 96h, Pf growth 48h)
CCOC(=O)C1=CCN(S(=O)(=O)c2cccc(Cl)c2)C1c1ccc(F)cc1 (stereo unspecified)	none (no result: HCV inh, Shiga inhibitor, CHX counter, Pf growth 96h, Pf growth 48h)
COc1ccc(CO[C@@H]2O[C@H](CO)[C@@H](O)[C@H](O)[C@H]2NC(C)=O)cc1OC	none
COc1ccc(NC(=O)c2sc3nc(N4CCOCC4)c4c(c3c2N)CC(C)(C)OC4)cc1	Pf growth 96h inconclusive
Cc1cccc(NC(=S)NNC(=O)c2cccc([N+](=O)[O-])c2)c1	Shiga inhibitor 50, CHX counter 19, Pf growth 96h inconclusive
CCn1c(SCC(=O)NCCc2ccccc2)nnc1-c1cccs1	none
CCSc1nc(NCCN(C)C)c2c3c(sc2n1)COC(C)(CC)C3 (stereo unspecified)	CHX counter 30, Pf growth 96h 12µM, Pf growth 48h 3.3µM
CN(Cc1cnc2nc(N)nc(N)c2n1)c1ccc(C(=O)N[C@@H](CCC(=O)O)C(=O)O)cc1	HCV inh inconclusive, HCMV inh -99, Pf growth 96h 1.7µM, Pf growth 48h 0.043µM (no result: Shiga inhibitor, CHX counter)
CSc1ccccc1NC(=O)N1CCC(CO)(CC2CCCCO2)CC1 (stereo unspecified)	none
Cn1c(SCC(=O)Nc2ccc(NC(=O)c3cccc(F)c3)cc2)nnc1-c1ccncc1	none
COc1ccc(/C=N\NC(=O)c2ccccc2)cc1COc1ccccc1	Shiga inhibitor 45, CHX counter 25, Pf growth 96h 12µM, Pf growth 48h inconclusive
O=C(Nc1cc(-c2ccccc2)nn1-c1ccccc1)c1ccccc1F	HCV inh inconclusive, Pf growth 96h inconclusive, Pf growth 48h inconclusive (no result: Shiga inhibitor, CHX counter)
COc1cccc(CC2(CO)CCCN(Cc3ccc4c(c3)OCCO4)C2)c1 (stereo unspecified)	Pf growth 96h 10µM
COc1ccc(/C=N\NC(=O)c2ccccc2F)cc1COc1ccc(F)cc1	Pf growth 96h inconclusive
Nc1nc(Nc2cccc(F)c2)nc(NCc2ccco2)c1[N+](=O)[O-]	HCV inh inconclusive, CHX counter 13, Pf growth 96h inconclusive
c1ccc(-c2nc3c4ccccc4ccn3c2CN2CCOCC2)cc1	HCV inh inconclusive, Shiga inhibitor 64, CHX counter 49
CC(C)(C)C(=O)NC(=S)NCCc1ccccc1	Shiga inhibitor 90, CHX counter 39
CCc1cc(C(=O)N/N=C/c2ccc(OC)cc2)c2ccccc2n1	HCV inh inconclusive
CC1=C(C)/C(=N\OS(=O)(=O)c2ccccc2)C=CC1=O	HCV inh 12.6µM, Pf growth 96h 13.1µM (no result: HCMV inh, Pf growth 48h)
Cc1ccc(S(=O)(=O)N(Cc2ccc(Cl)cc2)c2ccccc2C(=O)NCc2ccco2)cc1	HCV inh inconclusive, Shiga inhibitor 43.7, CHX counter 32.6, HCMV inh inconclusive, Pf growth 48h 6.57µM
CCOC(=O)/C(=C/c1ccc(N2CCC(c3ccccc3)=N2)cc1)C(C)=O	HCV inh inconclusive (no result: HCMV inh)
CCN1CCCC1CNC(=O)CN(C)S(=O)(=O)c1ccc(Cl)cc1 (stereo unspecified)	none
O=C(OCc1ccc(Cl)cc1Cl)c1cccnc1Cl	none
O=C1CCCc2nc3c(cc21)C(O)Oc1c-3ccc2ccccc12 (stereo unspecified)	Shiga inhibitor 65, CHX counter 49
COc1cccc(C2=CC(c3ccc(N(C)C)cc3)n3ncnc3N2)c1 (stereo unspecified)	Pf growth 48h 10µM (no result: HCV inh, HCMV inh)
